According to the supplement of paper PMC12494721:
Structures can show the parent of a compound that is named as a salt.

Key:
Details in all cases: incubation time: 27 h, anaerobic, 37 °C;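 for the amine columns active = adjusted P below 0.05 in both replicates with a change the same way and a mean fold change under 0.8 or over 1.25; inactive = the rest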
[1] = test system: Clostridium sporogenes DSM 1664; assay: growth (OD595) fold change vs plate DMSO controls (fold change (ratio)); higher = more growth
In short: (§1)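 Absorbance at 595 nm was read after shaking the anaerobic mGAM cultures, which had grown in 96-well plates for 27 h at 37 °C. After blank subtraction and background correction against 20 µM compound solutions in water, a calibration factor of 5 gave OD values. Growth is the fold change against the median of the plate's DMSO controls. Values are the mean of 2 biological replicates, with fold changes above 1.5 set to NA.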

[2] = test system: Escherichia coli IAI1; assay: as above
In short: as §1

[3] = test system: Klebsiella aerogenes DSM 30053; assay: as above
In short: as §1

[4] = test system: Ruminococcus gnavus DSM 108212; assay: as above
In short: as §1

[5] = test system: Klebsiella aerogenes DSM 30053; assay: fold change of Histamine concentration vs plate DMSO controls (fold change (ratio)); higher = more amine produced, active = hit call of the paper (significant change in both replicates, either direction)
In short: (§2)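 Extracts of whole anaerobic mGAM cultures were analysed for amines by LC–triple-quadrupole MS with dynamic MRM and external calibration curves, with drift corrected within batch. Four gut strains were grown at 37 °C for 27 h in 80 µL wells with compounds at 20 µM final, sweeteners at 50 µM final. Each value expresses fold change over plate DMSO controls. The average of 2 biological replicates is shown.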

[6] = test system: Clostridium sporogenes DSM 1664; assay: fold change of Tryptamine concentration vs plate DMSO controls (fold change (ratio)); higher = more amine produced, active = hit call of the paper (significant change in both replicates, either direction)
In short: as §2

[7] = test system: Ruminococcus gnavus DSM 108212; assay: as above
In short: as §2

[8] = test system: Escherichia coli IAI1; assay: fold change of Putrescine concentration vs plate DMSO controls (fold change (ratio)); higher = more amine produced, active = hit call of the paper (significant change in both replicates, either direction)
In short: as §2

[9] = test system: Klebsiella aerogenes DSM 30053; assay: as above
In short: as §2

[10] = test system: Escherichia coli IAI1; assay: fold change of Cadaverine concentration vs plate DMSO controls (fold change (ratio)); higher = more amine produced, active = hit call of the paper (significant change in both replicates, either direction)
In short: as §2

[11] = test system: Klebsiella aerogenes DSM 30053; assay: as above
In short: as §2

[12] = test system: Ruminococcus gnavus DSM 108212; assay: fold change of 2-Phenylethylamine concentration vs plate DMSO controls (fold change (ratio)); higher = more amine produced, active = hit call of the paper (significant change in both replicates, either direction)
In short: as §2

Compound	growth [1]	growth [2]	growth [3]	growth [4]	fold change of Histamine concentration [5]	fold change of Tryptamine concentration [6]	fold change of Tryptamine concentration [7]	fold change of Putrescine concentration [8]	fold change of Putrescine concentration [9]	fold change of Cadaverine concentration [10]	fold change of Cadaverine concentration [11]	fold change of 2-Phenylethylamine concentration [12]
C=C1C[C@H]2[C@@H]3C=C(C)C4=CC(=O)CC[C@]4(C)[C@H]3CC[C@]2(C)[C@@]1(OC(C)=O)C(C)=O [Melengestrol acetate] (20 µM)	1.17	1.07	1.07	1.04	1.03 (inactive)	1 (inactive)	1.03 (inactive)	1.02 (inactive)	1 (inactive)	1.02 (inactive)	0.995 (inactive)	1.05 (inactive)
CC(N)(Cc1ccc(O)c(O)c1)C(=O)O (centres undefined) [(L) Methyldopa] (20 µM)	0.936	0.99	1	0.89	1.06 (inactive)	1 (inactive)	1.11 (inactive)	0.882 (inactive)	1.06 (inactive)	0.965 (inactive)	1.07 (inactive)	1.26 (active)
O=S(=O)(O)NC1CCCCC1 [Cyclamic acid] (50 µM)	1.16	0.998	0.991	0.998	1.01 (inactive)	1.03 (inactive)	1.01 (inactive)	1.03 (inactive)	1.01 (inactive)	0.989 (inactive)	0.991 (inactive)	1.02 (inactive)
NS(=O)(=O)c1cc2c(cc1C(F)(F)F)NC(Cc1ccccc1)NS2(=O)=O (centres undefined) [Bendroflumethiazide] (20 µM)	0.897	1.01	1.06	1.05	0.915 (inactive)	0.993 (inactive)	0.993 (inactive)	0.977 (inactive)	0.971 (inactive)	0.959 (inactive)	1 (inactive)	0.957 (inactive)
Cc1ccc(Nc2c(F)cccc2Cl)c(CC(=O)O)c1 [Lumiracoxib] (20 µM)	0.867	0.984	1.1	1.08	0.88 (inactive)	0.956 (inactive)	0.971 (inactive)	1.02 (inactive)	1.02 (inactive)	1.02 (inactive)	1.03 (inactive)	0.994 (inactive)
CC1(C)[C@@H](OC(=O)CCC(=O)O)CC[C@]2(C)[C@H]3C(=O)C=C4[C@@H]5C[C@@](C)(C(=O)O)CC[C@]5(C)CC[C@@]4(C)[C@]3(C)CC[C@@H]12 [Carbenoxolone disodium salt] (20 µM)	1.06	0.984	0.977	0.91	1.03 (inactive)	0.925 (inactive)	1.04 (inactive)	1.04 (inactive)	1.02 (inactive)	0.999 (inactive)	0.993 (inactive)	1.07 (inactive)
CNC(=O)OCc1cccc(COC(=O)NC)n1 [Pyricarbate] (20 µM)	0.9	1.02	1.03	1.02	0.976 (inactive)	0.953 (inactive)	1.03 (inactive)	1.03 (inactive)	0.995 (inactive)	1.05 (inactive)	0.995 (inactive)	1.06 (inactive)
CCc1nn(CCCN2CCN(c3cccc(Cl)c3)CC2)c(=O)n1CCOc1ccccc1 [Nefazodone hydrochloride] (20 µM)	1.05	1.01	1.17	0.822	0.853 (inactive)	0.922 (inactive)	0.793 (active)	0.996 (inactive)	0.996 (inactive)	1.03 (inactive)	1.03 (inactive)	0.824 (inactive)
COc1cc(-c2ccc(=O)[nH]n2)ccc1OC(F)F [Zardaverine] (20 µM)	1.12	0.946	1.09	0.984	0.932 (inactive)	0.971 (inactive)	0.994 (inactive)	0.953 (inactive)	0.987 (inactive)	1.01 (inactive)	0.997 (inactive)	0.952 (inactive)
CC(=O)Nc1cccc(O)c1 [Metacetamol] (20 µM)	0.961	1.03	1.01	0.966	1.01 (inactive)	0.941 (inactive)	0.999 (inactive)	1.02 (inactive)	0.992 (inactive)	1 (inactive)	0.988 (inactive)	0.962 (inactive)
CCCC(CCC)C(=O)O [Valproic acid] (20 µM)	1.23	1.01	0.99	0.931	0.977 (inactive)	1.07 (inactive)	1.11 (inactive)	0.943 (inactive)	0.971 (inactive)	0.999 (inactive)	0.999 (inactive)	1.1 (inactive)
Cc1nc2n(c(=O)c1CCN1CCC(c3noc4cc(F)ccc34)CC1)CCCC2 [Risperidone] (20 µM)	1	1	1	1.02	1.04 (inactive)	0.962 (inactive)	0.931 (inactive)	1.33 (inactive)	1.05 (inactive)	0.952 (inactive)	1.01 (inactive)	0.878 (inactive)
CCN(CC)C(=O)N1CCN(C)CC1 [Diethylcarbamazine citrate] (20 µM)	1.12	0.975	1.04	0.977	0.954 (inactive)	1.03 (inactive)	0.976 (inactive)	0.988 (inactive)	0.985 (inactive)	1.02 (inactive)	1 (inactive)	0.905 (inactive)
OC(Cn1cncn1)(Cn1cncn1)c1ccc(F)cc1F [Fluconazole] (20 µM)	0.908	0.984	1.01	1.04	0.956 (inactive)	1.05 (inactive)	1.01 (inactive)	0.989 (inactive)	1.01 (inactive)	1.01 (inactive)	1.02 (inactive)	0.959 (inactive)
NC12CC3CC(CC(C3)C1)C2 [Adamantamine fumarate] (20 µM)	0.99	1.02	0.991	0.942	0.988 (inactive)	0.971 (inactive)	1.09 (inactive)	0.924 (inactive)	0.993 (inactive)	1.03 (inactive)	1.09 (inactive)	1.23 (inactive)
NC(=O)NS(=O)(=O)c1ccc(N)cc1 [Sulfacarbamide] (20 µM)	0.977	1.02	0.993	0.94	1.04 (inactive)	0.967 (inactive)	1 (inactive)	1.01 (inactive)	1.02 (inactive)	1 (inactive)	1.01 (inactive)	0.972 (inactive)
CC(NCCc1ccc(O)cc1)C(O)c1ccc(O)cc1 (centres undefined) [Ritodrine hydrochloride] (20 µM)	0.998	0.987	0.985	0.697	0.979 (inactive)	1 (inactive)	1.02 (inactive)	0.985 (inactive)	1.01 (inactive)	1.01 (inactive)	1.01 (inactive)	1.05 (inactive)
O=C(O)COC(=O)Cc1ccccc1Nc1c(Cl)cccc1Cl [Aceclofenac] (20 µM)	1.1	1.11	1.14	0.993	0.97 (inactive)	0.959 (inactive)	0.984 (inactive)	1.08 (inactive)	1.01 (inactive)	0.962 (inactive)	1.01 (inactive)	1.05 (inactive)
C[C@]12C=CC(=O)C=C1CC[C@@H]1[C@@H]2[C@@H](O)C[C@@]2(C)[C@H]1CC[C@]2(O)C(=O)CO [Prednisolone] (20 µM)	0.973	0.997	1	0.987	1.02 (inactive)	1.03 (inactive)	0.942 (inactive)	0.997 (inactive)	1 (inactive)	0.997 (inactive)	1 (inactive)	0.815 (inactive)
Cc1c(O)c(=O)ccn1C [Deferiprone] (20 µM)	1	0.999	1.04	1.06	1.03 (inactive)	1.05 (inactive)	1.02 (inactive)	1 (inactive)	1.01 (inactive)	1.03 (inactive)	0.999 (inactive)	1 (inactive)
O=c1[nH]c(=O)n([C@H]2C[C@H](O)[C@@H](CO)O2)cc1/C=C/Br [Brivudine] (20 µM)	1.08	1.06	1.02	1.06	0.978 (inactive)	1.03 (inactive)	1.04 (inactive)	0.968 (inactive)	1 (inactive)	0.982 (inactive)	1 (inactive)	1.08 (inactive)
CNCCC(Oc1ccc(C(F)(F)F)cc1)c1ccccc1 (centres undefined) [Fluoxetine hydrochloride] (20 µM)	1.18	1.02	1.03	1.2	0.972 (inactive)	0.945 (inactive)	0.882 (inactive)	0.927 (inactive)	0.993 (inactive)	1.19 (inactive)	0.995 (inactive)	0.907 (inactive)
